# From PubChem BioAssay (EPA / NIEHS)
# Some structures have more than one record in an assay (separate samples or runs), and their calls can disagree. Active and inactive are the calls of the source. How the source made its calls: active means hit-call score of the fitted dose curve at least 0.9, where 1 is the maximum; inactive means score below 0.9.
# Columns and labels:
# [1] = read-out: TIMP metallopeptidase inhibitor 1 (TIMP1), TIMP1 (gene 7076); experiment: BSK_hDFCGF_TIMP1: BioMAP Diversity Plus: hDFCGF Assay for TIMP metallopeptidase inhibitor 1 (TIMP1) Biomarker Activity (AID 2283062); settings: primary human foreskin fibroblasts; actives raise or lower the signal
# Outline: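 Human foreskin fibroblast primary cultures dosed for 24 h; secreted/surface TIMP-1 quantified by ELISA. Bidirectional curve fitting against DMSO baseline; cytotoxicity tracked in parallel cultures by SRB total-protein staining.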
# [2] = read-out: Monokine induced gamma interferon (MIG), CXCL9 (gene 4283); experiment: BSK_hDFCGF_MIG: BioMAP Diversity Plus: hDFCGF Assay for Monokine induced gamma interferon (MIG) Biomarker Activity (AID 2283063); settings: primary human foreskin fibroblasts; actives raise or lower the signal
# Outline: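 MIG/CXCL9 measured by ELISA 24 h after dosing primary human skin fibroblasts. Activity fitted in both directions against DMSO controls. Cytotoxicity was checked in parallel cultures by SRB staining read at 560 nm.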
# [3] = read-out: Matrix Metallopeptidase 1 (MMP1), MMP1 (gene 4312); experiment: BSK_hDFCGF_MMP1: BioMAP Diversity Plus: hDFCGF Assay for Matrix Metallopeptidase 1 (MMP1) Biomarker Activity (AID 2283064); settings: primary human foreskin fibroblasts; actives raise or lower the signal
# Outline: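 ELISA read-out of MMP1 from human foreskin fibroblasts (primary skin cells), 24 h post-dose. Gain or loss of signal was fitted bidirectionally versus DMSO negative control; cytotoxicity was checked by SRB in parallel cultures.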
# [4] = read-out: Vascular cell adhesion molecule 1 (VCAM1), VCAM1 (gene 7412); experiment: BSK_hDFCGF_VCAM1: BioMAP Diversity Plus: hDFCGF Assay for Vascular cell adhesion molecule 1 (VCAM1) Biomarker Activity (AID 2283065); settings: primary human foreskin fibroblasts; actives raise or lower the signal;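 on AC50: VCAM-1 protein level quantified by ELISA after 24 h chemical exposure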
# Outline: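 Human foreskin fibroblast primary cells dosed with chemical, VCAM-1 measured by ELISA at 24 h. Bidirectional curve fitting relative to DMSO as negative control/baseline.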
# [5] = read-out: Plasminogen activator inhibitor-1 (PAI1), SERPINE1 (gene 5054); experiment: BSK_hDFCGF_PAI1: BioMAP Diversity Plus: hDFCGF Assay for Plasminogen activator inhibitor-1 (PAI1) Biomarker Activity (AID 2283066); settings: primary human foreskin fibroblasts; actives raise or lower the signal
# Outline: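 ELISA readout of PAI-1 from primary human skin fibroblast cultures, 24 h after compound addition. Gain or loss of signal was fitted bidirectionally against DMSO baseline.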
# [6] = read-out: Intercellular Adhesion Molecule 1 (ICAM1), ICAM1 (gene 3383); experiment: BSK_KF3CT_ICAM1: BioMAP Diversity Plus: KF3CT Assay for Intercellular Adhesion Molecule 1 (ICAM1) Biomarker Activity (AID 2283067); settings: primary human keratinocytes with fibroblasts; actives raise or lower the signal
# Outline: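 Human keratinocyte–foreskin fibroblast co-culture was treated for 24 h. Cell-surface ICAM-1 was quantified by ELISA, fitted bidirectionally relative to DMSO. Cytotoxicity was checked in parallel cultures by SRB total-protein staining.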
# [7] = read-out: Interferon-gamma inducible Protein 10 (IP10), CXCL10 (gene 3627); experiment: BSK_KF3CT_IP10: BioMAP Diversity Plus: KF3CT Assay for Interferon-gamma inducible Protein 10 (IP10) Biomarker Activity (AID 2283068); settings: primary human keratinocytes with fibroblasts; actives raise or lower the signal
# Outline: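 ELISA read-out of IP-10 after 24 h chemical dosing of human skin primary co-culture (keratinocytes, foreskin fibroblasts). Gain or loss of signal relative to DMSO, bidirectional curve fit.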
# [8] = BSK_KF3CT_SRB: Viability Assessment in the BioMAP Diversity Plus: KF3CT Assay (AID 2283069); settings: primary human keratinocytes with fibroblasts;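 further: total protein by sulforhodamine B staining as a cytotoxicity measure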
# Outline: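 SRB read-out at 560 nm (0.1% stain, TCA-fixed cells) gauges overt cytotoxicity in a human skin keratinocyte–fibroblast co-culture 24 h post-dosing. Signal change was fitted bidirectionally relative to DMSO control.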
# [9] = read-out: Interleukin-1 alpha (IL1a), IL1A (gene 3552); experiment: BSK_KF3CT_IL1a: BioMAP Diversity Plus: KF3CT Assay for Interleukin-1 alpha (IL1a) Biomarker Activity (AID 2283070); settings: primary human keratinocytes with fibroblasts; actives raise or lower the signal
# Outline: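 Primary skin co-culture (keratinocytes, foreskin fibroblasts), 24 h exposure; ELISA for IL-1a; bidirectional curve fit vs DMSO.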
# [10] = read-out: TIMP metallopeptidase inhibitor 2 (TIMP2), TIMP2 (gene 7077); experiment: BSK_KF3CT_TIMP2: BioMAP Diversity Plus: KF3CT Assay for TIMP metallopeptidase inhibitor 2 (TIMP2) Biomarker Activity (AID 2283071); settings: primary human keratinocytes with fibroblasts; actives raise or lower the signal
# Outline: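 ELISA readout of TIMP-2 in keratinocyte plus foreskin fibroblast co-cultures (human skin primary cells), 24 h post-dose. Gain or loss of signal fitted relative to DMSO.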
# [11] = read-out: Transforming growth factor beta 1 (TGFb1), TGFB1 (gene 7040); experiment: BSK_KF3CT_TGFb1: BioMAP Diversity Plus: KF3CT Assay for Transforming growth factor beta 1 (TGFb1) Biomarker Activity (AID 2283072); settings: primary human keratinocytes with fibroblasts; actives raise or lower the signal
# Outline: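 Read-out: ELISA for TGF-b1 in keratinocyte/foreskin fibroblast human skin co-culture, 24 h after dosing; bidirectional curve fit vs DMSO baseline; gain or loss of signal scored.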
# [12] = read-out: C-C motif chemokine 2 (Homo sapiens) (UniProt P13500); experiment: BSK_KF3CT_MCP1: BioMAP Diversity Plus: KF3CT Assay for Monocyte Chemoattractant Protein 1 (MCP1/CCL2) Biomarker Activity (AID 2283073); settings: primary human keratinocytes with fibroblasts; actives raise or lower the signal
# Outline: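 Human keratinocyte–foreskin fibroblast co-culture; MCP-1 measured by ELISA 24 h after dosing. Bidirectional fit vs DMSO; cytotoxicity tracked by SRB total protein in parallel cultures.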
# [13] = read-out: Matrix Metallopeptidase 9 (MMP9), MMP9 (gene 4318); experiment: BSK_KF3CT_MMP9: BioMAP Diversity Plus: KF3CT Assay for Matrix Metallopeptidase 9 (MMP9) Biomarker Activity (AID 2283074); settings: primary human keratinocytes with fibroblasts; actives raise or lower the signal
# Outline: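 ELISA read-out of MMP-9 at 24 h post-dosing in a co-culture of human skin keratinocytes and foreskin fibroblasts. Gain or loss of signal was fitted in both directions against DMSO.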
# [14] = read-out: urokinase plasminogen activator (uPA), PLAU (gene 5328); experiment: BSK_KF3CT_uPA: BioMAP Diversity Plus: KF3CT Assay for urokinase plasminogen activator (uPA) Biomarker Activity (AID 2283075); settings: primary human keratinocytes with fibroblasts; actives raise or lower the signal
# Outline: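 Skin co-culture (keratinocytes + foreskin fibroblasts), human primary; 24 h post-dose; uPA by ELISA; gain/loss fit vs DMSO baseline.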
# CD40, CD40 (gene 958) = experiment: BSK_LPS_CD40: BioMAP Diversity Plus: LPS Assay for CD40 Biomarker Activity (AID 2283076); settings: primary human HUVEC with PBMC; actives raise or lower the signal
# Outline: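 HUVEC plus PBMC co-culture stimulated with LPS; CD40 quantified by ELISA 24 h after compound dosing. Fitting was bidirectional relative to DMSO. SRB staining of parallel cultures flagged overt cytotoxicity.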
# [15] = read-out: E-selectin (Homo sapiens) (UniProt P16581); experiment: BSK_LPS_Eselectin: BioMAP Diversity Plus: LPS Assay for Eselectin Biomarker Activity (AID 2283077); settings: primary human HUVEC with PBMC; actives raise or lower the signal
# Outline: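 Human umbilical vein endothelial cells co-cultured with PBMC under LPS stimulation; cell-surface E-selectin measured by ELISA 24 h after dosing. Change in either direction versus DMSO, with SRB total-protein staining in parallel cultures for cytotoxicity.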
# [16] = read-out: Interleukin-8 (IL8), CXCL8 (gene 3576); experiment: BSK_LPS_IL8: BioMAP Diversity Plus: LPS Assay for Interleukin-8 (IL8) Biomarker Activity (AID 2283078); settings: primary human HUVEC with PBMC; actives raise or lower the signal
# Outline: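 Human umbilical vein endothelial cells co-cultured with PBMC, LPS-stimulated, exposed to compound for 24 h. IL-8 quantified by ELISA; fitted in both directions against DMSO, with SRB total-protein staining of parallel cultures for cytotoxicity.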
# [17] = BSK_LPS_SRB: Viability Assessment in the BioMAP Diversity Plus: LPS Assay (AID 2283079); settings: primary human HUVEC with PBMC;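 further: total protein by sulforhodamine B absorbance as a cytotoxicity measure; measured one day after compound addition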
# Outline: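 Co-culture of human umbilical vein endothelial cells and PBMC, read 24 h after dosing. Total protein by 0.1% SRB staining after 10% TCA fixation, absorbance at 560 nm; bidirectional fit against DMSO.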
# [18] = read-out: Interleukin-1 alpha (IL1a), IL1A (gene 3552); experiment: BSK_LPS_IL1a: BioMAP Diversity Plus: LPS Assay for Interleukin-1 alpha (IL1a) Biomarker Activity (AID 2283080); settings: primary human HUVEC with PBMC; actives raise or lower the signal
# Outline: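 Human umbilical vein endothelial cells co-cultured with PBMC and stimulated with LPS; IL-1a measured by ELISA 24 h after dosing. Bidirectional fitting against DMSO; cytotoxicity checked by SRB staining in parallel cultures.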
# [19] = read-out: Monocyte Chemoattractant Protein-1 (MCP1), CCL2 (gene 6347); experiment: BSK_LPS_MCP1: BioMAP Diversity Plus: LPS Assay for Monocyte Chemoattractant Protein-1 (MCP1) Biomarker Activity (AID 2283081); settings: primary human HUVEC with PBMC; actives raise or lower the signal
# Outline: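 Human umbilical vein endothelial cells co-cultured with PBMC, LPS-stimulated; secreted MCP-1 measured by ELISA 24 h after compound addition. Bidirectional curve fitting against DMSO baseline; SRB total-protein staining in parallel cultures for cytotoxicity.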
# Sequence of E-selectin (Homo sapiens) (P16581 whole entry, looked up): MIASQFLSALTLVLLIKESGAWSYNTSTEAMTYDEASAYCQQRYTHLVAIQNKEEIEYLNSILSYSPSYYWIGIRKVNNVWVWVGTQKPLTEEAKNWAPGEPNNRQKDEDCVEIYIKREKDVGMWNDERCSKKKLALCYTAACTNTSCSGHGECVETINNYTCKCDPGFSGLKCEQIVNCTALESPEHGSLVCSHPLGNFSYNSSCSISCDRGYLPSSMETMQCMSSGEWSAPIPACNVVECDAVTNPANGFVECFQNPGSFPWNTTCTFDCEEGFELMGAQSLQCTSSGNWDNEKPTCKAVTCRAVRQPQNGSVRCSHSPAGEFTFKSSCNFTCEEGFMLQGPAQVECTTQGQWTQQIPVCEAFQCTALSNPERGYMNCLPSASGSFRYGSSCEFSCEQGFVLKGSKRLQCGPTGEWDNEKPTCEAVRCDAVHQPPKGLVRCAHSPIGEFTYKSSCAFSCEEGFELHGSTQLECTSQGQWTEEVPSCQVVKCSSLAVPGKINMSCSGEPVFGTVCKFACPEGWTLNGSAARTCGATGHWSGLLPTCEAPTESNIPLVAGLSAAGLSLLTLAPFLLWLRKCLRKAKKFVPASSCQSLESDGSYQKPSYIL
smiles,measurement,setting,value
O=C1OC[C@H](Cc2cccc(O)c2)[C@H]1Cc1cccc(O)c1,outcome,[1],inactive
same,outcome,[2],inactive
same,outcome,[3],inactive
same,outcome,[4],inactive
same,outcome,[5],inactive
same,outcome,[6],inactive
same,outcome,[7],inactive
same,outcome,[8],inactive
same,outcome,[9],inactive
same,outcome,[10],inactive
same,outcome,[11],inactive
same,outcome,[12],inactive
same,outcome,[13],inactive
same,outcome,[14],inactive
same,outcome,"CD40, CD40 (gene 958)",inactive
same,outcome,[15],inactive
same,outcome,[16],inactive
same,outcome,[17],inactive
same,outcome,[18],inactive
same,outcome,[19],inactive
O=C(Nc1ccc2c(O)c(N=Nc3ccc(N=Nc4ccc(S(=O)(=O)O)cc4)cc3)c(S(=O)(=O)O)cc2c1)c1ccccc1,outcome,[1],inactive
same,AC50,[2],23.6 µM (active)
same,outcome,[2],inactive
same,outcome,[3],inactive
same,AC50,[4],15.1 µM (active)
same,outcome,[4],inactive
same,outcome,[5],inactive
same,outcome,[6],inactive
same,outcome,[7],inactive
same,outcome,[8],inactive
same,outcome,[9],inactive
same,outcome,[10],inactive
same,outcome,[12],inactive
same,outcome,[13],inactive
same,outcome,[14],inactive
same,outcome,"CD40, CD40 (gene 958)",inactive
same,outcome,[15],inactive
same,outcome,[16],inactive
same,outcome,[17],inactive
same,outcome,[18],inactive
same,outcome,[19],inactive
